Measured values published in the supplement of paper PMC11001985.

Compound: C#CCNC(=O)CCSSCCC(=O)NCCc1ccc(C=O)c(C=O)c1
Assay: lysine labeling ratio R10:1 (500 µM / 50 µM probe), SILAC-ABPP in living cells; higher = lower intrinsic lysine reactivity toward the probe, active = 2 or less
Conditions: HeLa; probe concentrations 500 vs 50 µM
Method in brief: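 SILAC light and heavy living HeLa cells in PBS at room temperature were labelled with 50 µM or 500 µM of an alkyne-tagged, disulfide-linked lysine probe, with forward and reverse label swaps. Mixed lysates were clicked to biotin-azide, trypsin-digested, captured on neutravidin, DTT-released, alkylated and analysed by LC-MS/MS on a TIMS-TOF Pro. R is the filtered median high-probe/low-probe MS1 peptide ratio per lysine, then the median across forward and reverse replicates. Ratios are capped at 20.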

Chain of UniProt P11717 (P11717 whole entry): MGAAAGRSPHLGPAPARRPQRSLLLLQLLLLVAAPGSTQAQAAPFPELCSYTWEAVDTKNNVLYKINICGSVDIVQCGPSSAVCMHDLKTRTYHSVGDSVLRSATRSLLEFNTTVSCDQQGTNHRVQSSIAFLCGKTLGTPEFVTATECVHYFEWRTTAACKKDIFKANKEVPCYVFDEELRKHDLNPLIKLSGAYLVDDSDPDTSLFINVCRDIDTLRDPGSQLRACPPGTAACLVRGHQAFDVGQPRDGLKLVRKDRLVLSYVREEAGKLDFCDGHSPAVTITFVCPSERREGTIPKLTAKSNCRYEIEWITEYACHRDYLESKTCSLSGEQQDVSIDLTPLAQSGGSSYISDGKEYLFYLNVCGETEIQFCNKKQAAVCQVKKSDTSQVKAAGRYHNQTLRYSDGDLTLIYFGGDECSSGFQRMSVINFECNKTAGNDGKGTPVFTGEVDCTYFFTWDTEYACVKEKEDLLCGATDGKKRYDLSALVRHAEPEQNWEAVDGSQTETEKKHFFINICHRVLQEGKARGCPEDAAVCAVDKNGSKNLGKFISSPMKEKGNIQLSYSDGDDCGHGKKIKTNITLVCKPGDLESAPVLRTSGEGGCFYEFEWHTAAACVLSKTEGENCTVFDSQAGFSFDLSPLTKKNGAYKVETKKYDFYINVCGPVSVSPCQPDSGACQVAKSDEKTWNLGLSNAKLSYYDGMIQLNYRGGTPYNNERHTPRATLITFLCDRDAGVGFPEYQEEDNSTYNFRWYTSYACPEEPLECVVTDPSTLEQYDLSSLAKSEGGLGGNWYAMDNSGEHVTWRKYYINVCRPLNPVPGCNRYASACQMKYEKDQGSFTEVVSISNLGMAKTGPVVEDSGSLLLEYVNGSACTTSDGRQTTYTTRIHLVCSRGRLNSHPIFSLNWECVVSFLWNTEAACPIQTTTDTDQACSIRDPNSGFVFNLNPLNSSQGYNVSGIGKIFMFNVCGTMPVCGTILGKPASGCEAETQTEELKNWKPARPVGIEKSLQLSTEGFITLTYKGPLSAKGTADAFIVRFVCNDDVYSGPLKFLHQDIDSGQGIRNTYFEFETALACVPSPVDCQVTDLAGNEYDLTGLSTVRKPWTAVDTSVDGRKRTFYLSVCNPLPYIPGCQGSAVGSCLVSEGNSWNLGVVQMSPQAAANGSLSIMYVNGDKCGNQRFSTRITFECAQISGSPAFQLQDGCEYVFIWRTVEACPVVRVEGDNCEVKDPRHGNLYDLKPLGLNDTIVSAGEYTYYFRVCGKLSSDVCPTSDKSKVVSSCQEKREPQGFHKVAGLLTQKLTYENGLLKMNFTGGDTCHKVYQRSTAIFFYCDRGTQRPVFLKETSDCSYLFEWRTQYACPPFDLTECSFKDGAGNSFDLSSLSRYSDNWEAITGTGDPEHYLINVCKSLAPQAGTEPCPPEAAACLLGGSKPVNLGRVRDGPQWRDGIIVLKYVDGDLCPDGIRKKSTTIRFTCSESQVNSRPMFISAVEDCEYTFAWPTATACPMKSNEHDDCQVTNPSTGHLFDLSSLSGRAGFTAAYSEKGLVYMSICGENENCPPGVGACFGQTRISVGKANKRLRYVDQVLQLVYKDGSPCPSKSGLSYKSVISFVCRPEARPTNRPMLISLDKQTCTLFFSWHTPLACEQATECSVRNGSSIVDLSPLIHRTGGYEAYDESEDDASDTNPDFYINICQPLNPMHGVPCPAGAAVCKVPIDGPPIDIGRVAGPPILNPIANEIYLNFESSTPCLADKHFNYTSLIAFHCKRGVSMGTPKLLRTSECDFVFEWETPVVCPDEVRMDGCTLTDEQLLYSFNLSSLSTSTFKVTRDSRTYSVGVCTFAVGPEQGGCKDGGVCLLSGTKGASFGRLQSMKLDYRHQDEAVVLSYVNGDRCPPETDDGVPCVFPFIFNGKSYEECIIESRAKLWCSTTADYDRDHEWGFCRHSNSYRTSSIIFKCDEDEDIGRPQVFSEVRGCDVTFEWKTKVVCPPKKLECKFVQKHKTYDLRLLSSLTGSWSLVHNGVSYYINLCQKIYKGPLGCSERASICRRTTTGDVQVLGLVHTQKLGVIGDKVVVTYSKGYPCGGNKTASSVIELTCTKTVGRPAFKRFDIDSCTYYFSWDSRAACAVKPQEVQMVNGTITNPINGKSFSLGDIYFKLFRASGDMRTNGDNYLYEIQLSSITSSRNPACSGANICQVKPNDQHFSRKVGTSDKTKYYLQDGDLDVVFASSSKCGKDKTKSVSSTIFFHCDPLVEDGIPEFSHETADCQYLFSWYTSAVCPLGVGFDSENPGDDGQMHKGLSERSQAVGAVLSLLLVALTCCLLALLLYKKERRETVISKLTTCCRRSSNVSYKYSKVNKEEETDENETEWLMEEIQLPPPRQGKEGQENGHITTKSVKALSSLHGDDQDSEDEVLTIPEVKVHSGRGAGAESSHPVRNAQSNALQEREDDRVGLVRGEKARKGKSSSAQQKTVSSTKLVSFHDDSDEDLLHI
Chain of UniProt Q9P2B2 (Q9P2B2 whole entry): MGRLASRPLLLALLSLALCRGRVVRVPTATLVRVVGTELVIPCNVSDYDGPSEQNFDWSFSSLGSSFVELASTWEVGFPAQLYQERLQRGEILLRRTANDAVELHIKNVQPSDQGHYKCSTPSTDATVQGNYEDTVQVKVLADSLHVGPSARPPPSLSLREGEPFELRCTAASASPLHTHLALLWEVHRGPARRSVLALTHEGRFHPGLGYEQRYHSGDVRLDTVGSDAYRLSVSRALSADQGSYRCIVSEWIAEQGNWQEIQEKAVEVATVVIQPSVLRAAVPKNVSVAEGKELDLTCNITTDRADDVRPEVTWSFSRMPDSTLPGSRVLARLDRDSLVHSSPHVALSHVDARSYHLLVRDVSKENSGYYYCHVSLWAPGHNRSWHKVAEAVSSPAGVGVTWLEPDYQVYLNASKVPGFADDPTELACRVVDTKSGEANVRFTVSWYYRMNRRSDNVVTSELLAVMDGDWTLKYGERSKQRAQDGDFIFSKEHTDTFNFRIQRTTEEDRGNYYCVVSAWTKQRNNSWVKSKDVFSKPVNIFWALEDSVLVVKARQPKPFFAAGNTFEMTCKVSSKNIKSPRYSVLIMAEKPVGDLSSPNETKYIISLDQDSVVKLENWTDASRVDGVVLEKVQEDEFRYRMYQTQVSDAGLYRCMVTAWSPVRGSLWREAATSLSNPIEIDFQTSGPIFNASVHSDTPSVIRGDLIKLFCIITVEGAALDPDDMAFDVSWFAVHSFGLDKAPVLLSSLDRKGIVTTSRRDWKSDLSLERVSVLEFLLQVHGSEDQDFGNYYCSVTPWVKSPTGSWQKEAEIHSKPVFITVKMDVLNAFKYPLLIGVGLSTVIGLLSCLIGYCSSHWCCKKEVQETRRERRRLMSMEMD
Chain of UniProt P40222 (P40222 whole entry): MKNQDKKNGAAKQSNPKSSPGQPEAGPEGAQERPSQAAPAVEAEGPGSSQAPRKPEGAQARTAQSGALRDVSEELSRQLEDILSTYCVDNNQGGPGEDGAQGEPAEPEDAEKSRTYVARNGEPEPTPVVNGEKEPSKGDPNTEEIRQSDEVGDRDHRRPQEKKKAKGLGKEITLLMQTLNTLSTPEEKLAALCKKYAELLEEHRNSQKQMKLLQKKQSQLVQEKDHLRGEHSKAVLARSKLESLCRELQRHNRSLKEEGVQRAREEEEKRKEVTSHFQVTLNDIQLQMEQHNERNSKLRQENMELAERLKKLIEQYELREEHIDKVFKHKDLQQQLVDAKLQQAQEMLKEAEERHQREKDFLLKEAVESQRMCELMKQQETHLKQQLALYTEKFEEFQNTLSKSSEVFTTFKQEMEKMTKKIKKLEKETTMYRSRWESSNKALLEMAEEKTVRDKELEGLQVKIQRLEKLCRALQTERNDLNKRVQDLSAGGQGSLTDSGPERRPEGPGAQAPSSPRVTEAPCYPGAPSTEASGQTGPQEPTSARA
Chain of UniProt P29401 (P29401 whole entry): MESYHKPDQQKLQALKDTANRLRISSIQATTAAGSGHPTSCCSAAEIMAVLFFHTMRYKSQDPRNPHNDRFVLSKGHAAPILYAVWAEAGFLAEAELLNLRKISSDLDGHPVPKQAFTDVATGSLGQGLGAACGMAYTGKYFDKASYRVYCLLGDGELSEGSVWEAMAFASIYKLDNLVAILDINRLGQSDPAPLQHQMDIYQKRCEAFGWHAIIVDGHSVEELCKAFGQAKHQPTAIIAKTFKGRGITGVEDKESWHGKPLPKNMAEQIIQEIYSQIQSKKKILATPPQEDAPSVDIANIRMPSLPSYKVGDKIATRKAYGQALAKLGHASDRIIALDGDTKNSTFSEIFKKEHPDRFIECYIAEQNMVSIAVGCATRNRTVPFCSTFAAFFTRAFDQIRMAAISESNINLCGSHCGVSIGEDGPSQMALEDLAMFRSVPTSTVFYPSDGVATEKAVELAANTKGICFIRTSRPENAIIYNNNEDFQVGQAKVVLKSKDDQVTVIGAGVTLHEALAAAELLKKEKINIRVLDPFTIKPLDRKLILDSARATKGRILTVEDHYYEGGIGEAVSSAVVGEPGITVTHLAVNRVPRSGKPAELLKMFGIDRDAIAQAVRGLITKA
Chain of UniProt P07910 (P07910 whole entry): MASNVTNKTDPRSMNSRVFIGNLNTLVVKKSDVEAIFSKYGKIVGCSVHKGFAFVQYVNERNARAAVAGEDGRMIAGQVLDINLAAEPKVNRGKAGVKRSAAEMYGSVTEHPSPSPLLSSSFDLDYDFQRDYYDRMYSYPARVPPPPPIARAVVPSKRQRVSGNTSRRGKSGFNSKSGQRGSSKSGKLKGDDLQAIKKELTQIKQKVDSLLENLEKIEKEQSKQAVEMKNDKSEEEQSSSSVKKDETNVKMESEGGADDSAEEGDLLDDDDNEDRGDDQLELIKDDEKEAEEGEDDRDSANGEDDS
Chain of UniProt P09382 (P09382 whole entry): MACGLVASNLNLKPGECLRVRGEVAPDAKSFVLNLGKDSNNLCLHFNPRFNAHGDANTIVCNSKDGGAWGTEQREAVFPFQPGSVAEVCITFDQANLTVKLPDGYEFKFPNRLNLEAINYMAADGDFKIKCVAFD

Lysine labeling ratio R10:1, active:
LGALS1 (lysine site: K108) (UniProt P09382) 1.62, IARS (lysine site: K375) (UniProt P41252) 1.66, IGF2R (lysine site: K1873) (UniProt P11717) 0.826, TXLNA (lysine site: K240) (UniProt P40222) 1.67, IGF2R (lysine site: K2338) (UniProt P11717) 1.29

Lysine labeling ratio R10:1, inactive:
SERPINH1 (lysine site: K413) (UniProt P50454) 4.84, UniProt Q8WXI7 (lysine site: K13714) 7.68, HNRNPC (lysine site: K170) (UniProt P07910) 2.35, UniProt Q8WXI7 (lysine site: K13985) 7.69, TKT (lysine site: K353) (UniProt P29401) 6, SPTAN1 (lysine site: K2052) (UniProt Q13813) 3.09, PTGFRN (lysine site: K576) (UniProt Q9P2B2) 2.67, UniProt P61160 (lysine site: K253) 3.35, TAGLN2 (lysine site: K40) (UniProt P37802) 2.67, UniProt P62750 (lysine site: K152) 4.64, CACNA2D1 (lysine site: K690) (UniProt P54289) 3.51, LDLR (lysine site: K783) (UniProt P01130) 3.22
